Assay [1] concerns the target Thyrotropin-releasing hormone receptor (Homo sapiens) (UniProt P34981). Nature of the assay: qHTS assay to identify small molecule agonists of the thyrotropin-releasing hormone receptor (TRHR) signaling pathway (AID 1346891; calls by dose curve;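 also: HEK293 cells expressing TRHR with calcium dye readout; series mostly up to about 58 µM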). A digest of the protocol: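 Agonist-mode calcium mobilisation screen: TRHR-transfected HEK293 cells cultured overnight (18 h), dye-loaded for 2 h at 37 °C, exposed to compounds, and monitored by fluorescence for 3 min.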
(In general: qHTS replaces the single test concentration by a dilution series.)

Assay [2] can be described thus: Human pregnane X receptor (PXR) small molecule agonists, qHTS cell viability counter screen (AID 1346977). Also: nearly all actives have a fitted effect of over 50% in size. Also: potency is read from the fitted curve at half-maximal effect. In a few lines:
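Measures live-cell protease fluorescence (CellTiter-Fluor) in PXR-Luc HepG2 cells treated 24hr with compounds at 37C. Cells had 5hr to attach before pin transfer of DMSO solutions.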

Assay [3] in a line: Caspase-3/7 induction in HepG2 cells by small molecules, qHTS assay (AID 1346978). Also: nearly all actives have a fitted effect of over 15% in size. A digest of the protocol:
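Caspase-3/7 induction was measured by Caspase-Glo 3/7 luminescence (30 min, room temperature) after a 17 hr compound exposure of wild-type HepG2 cells seeded at 2,000 per well and pre-incubated 5 hr.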

Assay [4] is described as follows: Caspase-3/7 induction in CHO-K1 cells by small molecules, qHTS cell viability counter screen (AID 1346979). Also: nearly all actives have a fitted effect of over 35% in size. Also: potency is read from the fitted curve at half-maximal effect. A digest of the protocol:
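In the same wells as the caspase read, viability of compound-treated wild-type CHO-K1 cells was assessed using CellTiter-Fluor, added after 16hr at 37C and measured by fluorescence following 1hr further incubation.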

Assay [5] in a line: Caspase-3/7 induction in CHO-K1 cells by small molecules, qHTS assay (AID 1346980). Also: nearly all actives have a fitted effect of over 15% in size. In a few lines:
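Luminescent Caspase-Glo 3/7 read (30min, room temperature) quantified apoptosis induction. Cells were wild-type CHO-K1, treated with compound for 17hr at 37 C and 5% CO2.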

A short description of assay [6]: Caspase-3/7 induction in HepG2 cells by small molecules, qHTS cell viability counter screen (AID 1346981). Also: nearly all actives have a fitted effect of over 30% in size. Also: potency is read from the fitted curve at half-maximal effect. In a few lines:
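In this quantitative HTS counter screen, compounds delivered in DMSO were left on unmodified HepG2 cells for 16 hr at 37 C. Viability was then determined fluorometrically with CellTiter-Fluor, in parallel with caspase-3/7 induction in the same wells.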

Assay [7] has as its target Nuclear receptor subfamily 1 group I member 2 (Homo sapiens) (UniProt O75469). Nature of the assay: Human pregnane X receptor (PXR) small molecule agonists, qHTS assay (AID 1346982). Also: nearly all actives have a fitted effect of over 35% in size. A digest of the protocol: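 Reporter HepG2 cells expressing PXR-Luc are cultured in charcoal-stripped FBS (5%), treated with compounds for 24 hr at 37 C, and assayed by ONE-Glo luminescence after 30 min at room temperature.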

The target in assay [8] is Cytochrome P450 2D6 (Homo sapiens) (UniProt P10635). Put plainly: Cytochrome P450 Family 2 Subfamily D Member 6 (CYP2D6) small molecule antagonists: luciferase reporter qHTS assay (AID 1671196). Also: nearly all actives have a fitted effect of over 50% in size. Also: potency is read from the fitted curve at half-maximal effect. A digest of the protocol: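 Test chemicals meet CYP2D6 plus proluciferin substrate (10 min, RT); NADPH regenerating solution then drives turnover for 1 h. Detection reagent halts the reaction; luminescence measured after 20 min.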
Cytochrome P450 2D6 (Homo sapiens), sequence (P10635 whole entry, looked up): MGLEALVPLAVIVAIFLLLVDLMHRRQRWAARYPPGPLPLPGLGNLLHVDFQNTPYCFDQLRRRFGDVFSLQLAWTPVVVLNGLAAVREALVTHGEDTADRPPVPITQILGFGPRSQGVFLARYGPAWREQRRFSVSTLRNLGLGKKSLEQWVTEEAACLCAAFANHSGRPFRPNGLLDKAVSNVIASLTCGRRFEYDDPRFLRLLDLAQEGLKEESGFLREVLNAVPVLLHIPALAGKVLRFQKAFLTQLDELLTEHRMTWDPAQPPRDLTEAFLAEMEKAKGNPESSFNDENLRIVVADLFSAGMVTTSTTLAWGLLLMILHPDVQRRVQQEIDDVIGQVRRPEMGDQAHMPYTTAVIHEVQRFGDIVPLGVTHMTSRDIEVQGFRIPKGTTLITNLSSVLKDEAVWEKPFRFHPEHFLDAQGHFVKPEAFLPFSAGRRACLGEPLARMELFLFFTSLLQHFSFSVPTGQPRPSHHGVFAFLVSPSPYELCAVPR
In general terms: In a reporter assay the amount or activity of a reporter protein is the signal.

The target in assay [9] is Cytochrome P450 2C19 (Homo sapiens) (UniProt P33261). Nature of the assay: Cytochrome P450 Family 2 Subfamily C Member 19 (CYP2C19) small molecule antagonists: luciferase reporter qHTS assay (AID 1671197). Also: nearly all actives have a fitted effect of over 65% in size. Also: potency is read from the fitted curve at half-maximal effect. In a few lines: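 CYP2C19 P450-Glo, 1536-well qHTS. Cpd + enzyme/proluciferin substrate 10 min RT; + NADPH regen, 37C 1 h; stop with luciferin detection reagent, 20 min RT, luminescence (RLU). Pos ctrl ketoconazole.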
Cytochrome P450 2C19 (Homo sapiens), sequence (P33261 whole entry, looked up): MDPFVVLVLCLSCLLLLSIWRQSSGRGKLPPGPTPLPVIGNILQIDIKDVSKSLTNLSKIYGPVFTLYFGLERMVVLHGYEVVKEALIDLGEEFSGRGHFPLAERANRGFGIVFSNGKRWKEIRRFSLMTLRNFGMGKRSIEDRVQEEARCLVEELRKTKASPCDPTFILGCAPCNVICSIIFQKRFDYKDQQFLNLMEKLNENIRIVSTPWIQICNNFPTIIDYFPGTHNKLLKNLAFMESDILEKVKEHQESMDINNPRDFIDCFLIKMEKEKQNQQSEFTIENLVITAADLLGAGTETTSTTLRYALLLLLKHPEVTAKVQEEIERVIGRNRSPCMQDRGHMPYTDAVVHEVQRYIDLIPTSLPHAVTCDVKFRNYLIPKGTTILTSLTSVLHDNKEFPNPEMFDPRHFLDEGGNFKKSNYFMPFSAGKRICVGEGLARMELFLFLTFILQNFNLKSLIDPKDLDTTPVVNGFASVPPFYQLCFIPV

Assay [10] has as its target Cytochrome P450 2C9 (Homo sapiens) (UniProt P11712). Put plainly: Cytochrome P450 Family 2 Subfamily C Member 9 (CYP2C9) small molecule antagonists: luciferase reporter qHTS assay (AID 1671198). Also: nearly all actives have a fitted effect of over 50% in size. Also: potency is read from the fitted curve at half-maximal effect. A digest of the protocol:
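Enzyme-substrate mix preincubated with compound 10 min at room temperature; reaction started with NADPH regeneration solution, 1 h 37C. Luminescent luciferin product read after 20 min detection reagent.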

In assay [11] the target is Cytochrome P450 1A2 (Homo sapiens) (UniProt P05177). Nature of the assay: Cytochrome P450 Family 1 Subfamily A Member 2 (CYP1A2) small molecule antagonists: luciferase reporter qHTS assay (AID 1671199). Also: nearly all actives have a fitted effect of over 50% in size. Also: potency is read from the fitted curve at half-maximal effect. In a few lines:
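Steps: enzyme-substrate mix dispensed; test compounds and furafylline control pinned in; 10 min room temperature; NADPH regeneration solution added, 1 h; reaction stopped with luciferin detection reagent; luminescence read after 20 min.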

The target in assay [12] is Cytochrome P450 3A4 (Homo sapiens) (UniProt P08684). Nature of the assay: Cytochrome P450 Family 3 Subfamily A Member 4 (CYP3A4) small molecule antagonists: luciferase reporter qHTS assay (AID 1671201). Also: nearly all actives have a fitted effect of over 50% in size. Also: potency is read from the fitted curve at half-maximal effect. In a few lines: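 Inhibition of CYP3A4 is measured as loss of light: the enzyme converts a proluciferin substrate to luciferin, detected luminescently. Reaction ran 1 h at room temperature with NADPH regeneration after a 10 min compound preincubation.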
Cytochrome P450 3A4 (Homo sapiens), sequence (P08684 whole entry, looked up): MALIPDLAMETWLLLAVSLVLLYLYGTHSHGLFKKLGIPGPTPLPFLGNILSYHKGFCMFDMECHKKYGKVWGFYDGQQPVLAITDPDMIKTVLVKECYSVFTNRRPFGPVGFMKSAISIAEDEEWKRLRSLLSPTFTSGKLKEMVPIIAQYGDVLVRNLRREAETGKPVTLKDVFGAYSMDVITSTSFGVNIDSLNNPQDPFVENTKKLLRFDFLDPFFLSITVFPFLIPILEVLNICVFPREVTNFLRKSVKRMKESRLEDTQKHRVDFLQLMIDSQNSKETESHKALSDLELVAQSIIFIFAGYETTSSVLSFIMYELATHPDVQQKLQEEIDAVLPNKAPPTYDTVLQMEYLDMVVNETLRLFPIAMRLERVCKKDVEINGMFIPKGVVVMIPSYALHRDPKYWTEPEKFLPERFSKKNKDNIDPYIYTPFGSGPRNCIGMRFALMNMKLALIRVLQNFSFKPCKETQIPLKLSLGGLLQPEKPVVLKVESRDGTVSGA

Assay [13] addresses Voltage-gated inwardly rectifying potassium channel KCNH2 (Homo sapiens) (UniProt Q12809). Put plainly: Human Ether-a-go-go-Related Gene (hERG) channel small molecule antagonists: fluorescence cell-based qHTS assay (AID 1671200). A digest of the protocol:
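Quantitative HTS in hERG-U2OS cells: thallium entry through the channel reports activity, read as continuous 480/540 nm fluorescence over 2 min after stimulus addition.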
A general note: hERG is a cardiac potassium channel; its block is linked to QT prolongation.

Values without a mark were called inactive. Inconclusive results are not listed. Active and inactive are the calls of the source. Unless noted, calls follow the shape of the dose curve; as a rule, active = well fitted curve in the direction sought with a large enough effect in the repeat runs; inconclusive = weak or mixed curves; inactive = no such curve, though single readings can be large; an effect the other way counts as inactive or inconclusive.

Thyrotropin-releasing hormone receptor (Homo sapiens), sequence (P34981 whole entry, looked up): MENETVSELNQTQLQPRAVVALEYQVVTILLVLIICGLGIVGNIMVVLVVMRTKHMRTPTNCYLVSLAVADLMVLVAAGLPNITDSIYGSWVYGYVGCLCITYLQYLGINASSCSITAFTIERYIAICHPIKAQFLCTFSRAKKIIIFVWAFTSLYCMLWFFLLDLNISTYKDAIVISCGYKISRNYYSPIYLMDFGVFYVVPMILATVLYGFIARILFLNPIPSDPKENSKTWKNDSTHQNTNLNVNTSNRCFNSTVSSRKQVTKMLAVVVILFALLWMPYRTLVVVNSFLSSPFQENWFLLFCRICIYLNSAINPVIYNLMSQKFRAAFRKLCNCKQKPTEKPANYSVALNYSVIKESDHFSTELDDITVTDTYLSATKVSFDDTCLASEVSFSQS
Cytochrome P450 1A2 (Homo sapiens), sequence (P05177 whole entry, looked up): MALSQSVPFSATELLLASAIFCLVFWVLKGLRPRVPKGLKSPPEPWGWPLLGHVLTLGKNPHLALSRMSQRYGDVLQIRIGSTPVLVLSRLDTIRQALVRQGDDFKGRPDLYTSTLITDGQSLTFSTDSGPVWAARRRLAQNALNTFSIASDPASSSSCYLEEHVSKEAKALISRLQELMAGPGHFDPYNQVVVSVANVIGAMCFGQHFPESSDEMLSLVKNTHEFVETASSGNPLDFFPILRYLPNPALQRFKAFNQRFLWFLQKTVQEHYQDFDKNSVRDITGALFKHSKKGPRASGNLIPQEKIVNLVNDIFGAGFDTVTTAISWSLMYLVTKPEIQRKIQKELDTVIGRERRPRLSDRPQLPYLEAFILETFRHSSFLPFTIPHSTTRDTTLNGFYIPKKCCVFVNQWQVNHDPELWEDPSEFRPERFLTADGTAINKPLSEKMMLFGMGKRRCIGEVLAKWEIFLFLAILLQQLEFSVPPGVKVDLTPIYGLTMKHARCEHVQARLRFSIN
Cytochrome P450 2C9 (Homo sapiens), sequence (P11712 whole entry, looked up): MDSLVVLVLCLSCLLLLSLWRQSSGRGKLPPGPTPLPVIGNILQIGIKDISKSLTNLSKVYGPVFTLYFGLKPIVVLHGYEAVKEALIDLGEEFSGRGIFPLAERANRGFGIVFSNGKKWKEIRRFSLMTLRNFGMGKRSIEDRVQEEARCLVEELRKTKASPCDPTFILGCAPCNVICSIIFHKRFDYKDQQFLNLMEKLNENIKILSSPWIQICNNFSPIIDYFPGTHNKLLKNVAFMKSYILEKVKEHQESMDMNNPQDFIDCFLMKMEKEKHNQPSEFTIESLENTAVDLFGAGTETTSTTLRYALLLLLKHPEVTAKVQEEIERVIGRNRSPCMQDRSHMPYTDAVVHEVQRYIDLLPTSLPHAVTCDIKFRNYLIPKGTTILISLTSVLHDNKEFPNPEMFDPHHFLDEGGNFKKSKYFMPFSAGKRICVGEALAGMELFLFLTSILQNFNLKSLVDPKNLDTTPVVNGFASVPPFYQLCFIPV
Voltage-gated inwardly rectifying potassium channel KCNH2 (Homo sapiens), sequence (Q12809 whole entry, looked up): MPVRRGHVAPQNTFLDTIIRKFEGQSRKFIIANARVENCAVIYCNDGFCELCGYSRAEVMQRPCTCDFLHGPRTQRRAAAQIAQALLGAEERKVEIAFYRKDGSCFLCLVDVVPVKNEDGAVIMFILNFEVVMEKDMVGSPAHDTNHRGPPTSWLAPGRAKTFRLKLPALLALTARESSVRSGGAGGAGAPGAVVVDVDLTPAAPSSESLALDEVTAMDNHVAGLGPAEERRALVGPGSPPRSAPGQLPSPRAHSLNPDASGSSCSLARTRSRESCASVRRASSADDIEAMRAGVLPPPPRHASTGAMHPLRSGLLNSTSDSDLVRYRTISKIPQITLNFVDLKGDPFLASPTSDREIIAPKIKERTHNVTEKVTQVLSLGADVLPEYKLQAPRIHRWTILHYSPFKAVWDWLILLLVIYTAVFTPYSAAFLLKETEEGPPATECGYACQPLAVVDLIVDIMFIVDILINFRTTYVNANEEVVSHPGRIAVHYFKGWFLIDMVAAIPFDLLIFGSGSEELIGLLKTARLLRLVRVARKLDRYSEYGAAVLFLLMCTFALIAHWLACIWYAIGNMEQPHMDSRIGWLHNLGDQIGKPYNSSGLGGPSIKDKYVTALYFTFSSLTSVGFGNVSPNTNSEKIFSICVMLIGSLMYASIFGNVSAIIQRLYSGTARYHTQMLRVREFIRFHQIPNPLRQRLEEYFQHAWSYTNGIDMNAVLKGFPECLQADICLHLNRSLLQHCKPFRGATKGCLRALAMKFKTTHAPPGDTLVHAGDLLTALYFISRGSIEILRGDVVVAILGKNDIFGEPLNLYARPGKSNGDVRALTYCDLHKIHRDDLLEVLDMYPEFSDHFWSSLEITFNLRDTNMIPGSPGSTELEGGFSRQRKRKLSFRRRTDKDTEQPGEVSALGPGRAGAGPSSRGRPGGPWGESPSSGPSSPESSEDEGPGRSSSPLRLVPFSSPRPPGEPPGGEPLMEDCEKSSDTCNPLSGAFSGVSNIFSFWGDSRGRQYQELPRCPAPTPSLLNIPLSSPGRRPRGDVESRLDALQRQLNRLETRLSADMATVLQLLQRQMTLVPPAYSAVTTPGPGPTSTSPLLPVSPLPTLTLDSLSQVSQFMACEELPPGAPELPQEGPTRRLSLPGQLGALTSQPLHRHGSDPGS
Nuclear receptor subfamily 1 group I member 2 (Homo sapiens), sequence (O75469 whole entry, looked up): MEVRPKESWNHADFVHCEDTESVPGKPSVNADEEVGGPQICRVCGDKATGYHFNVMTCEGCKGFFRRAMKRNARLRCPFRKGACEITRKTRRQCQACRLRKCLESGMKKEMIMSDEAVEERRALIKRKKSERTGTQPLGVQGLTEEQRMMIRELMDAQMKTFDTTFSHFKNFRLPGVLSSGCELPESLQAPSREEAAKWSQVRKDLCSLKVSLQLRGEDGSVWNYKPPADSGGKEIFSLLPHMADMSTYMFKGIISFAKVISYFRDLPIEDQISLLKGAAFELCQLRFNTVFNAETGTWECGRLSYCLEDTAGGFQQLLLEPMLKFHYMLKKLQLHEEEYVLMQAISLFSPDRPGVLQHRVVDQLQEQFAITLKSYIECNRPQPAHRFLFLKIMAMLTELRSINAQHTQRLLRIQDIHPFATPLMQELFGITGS

As for `O=C(O)CCS`, the outcome in assay [1] and in assay [5] was inactive. Besides, the Potency result in [2], in assay [3], in [4], in assay [6], in assay [7] and in assay [8] was “inactive” throughout. The Potency entry in [9], in assay [10], in assay [11] and in assay [12] was “inactive” each time.

As to `COC(=O)CC(C(C)=O)C(=O)OC` (centres undefined), the call in [1] and in assay [5] was inactive. Moreover, the Potency entry in assay [2], in assay [3], in assay [4], in assay [6], in assay [7] and in [8] was “inactive” each time. Further, the Potency result in assay [9], in [13] and in assay [12] was “inactive” in each case. Further, the Potency in assay [10] was 44.8 µM (active).

For the compound `NC(=O)c1ccccc1[N+](=O)[O-]`, the call in assay [1] and in assay [5] was inactive. Also, the Potency result in assay [2], in assay [3], in [4], in [6], in [7] and in assay [8] was “inactive” in each case. In addition, the Potency entry in [9], in assay [10] and in assay [13] was “inactive” in each case.

In the case of `CCN(CC)c1ccc(C(=C2C=CC(=[N+](CC)CC)C=C2)c2ccc(S(=O)(=O)O)cc2S(=O)(=O)[O-])cc1`, the outcome in [1] and in assay [5] was inactive. Also, the Potency in assay [2] was 15.4 µM (active); in assay [4], 15.4 µM (active); in assay [6], 19.3 µM (active); in [8] it was 20 µM (active); in assay [9] it was 17.8 µM (active); in assay [10], 14.2 µM (active). For the same compound, the Potency in assay [11] was 10 µM (active); in assay [12], 8.94 µM (active). The Potency entry in assay [3], in [7] and in assay [13] was “inactive” throughout.

With `CC(=O)C(=O)CC(C)C`, the result in [1] and in assay [5] was inactive. Also, the Potency entry in assay [2], in assay [3], in assay [4], in assay [6], in [7] and in [8] was “inactive” in each case. Also, the Potency result in assay [13] and in assay [12] was “inactive” throughout. In addition, the Potency in assay [9] was 35.4 µM (active).

As to `CC(=O)NNC(C)=O`, the compound was called inactive in assay [1] and in assay [5]. The Potency entry in assay [2], in assay [3], in assay [4], in [6], in assay [7] and in [8] was “inactive” throughout. In addition, the Potency result in assay [9], in [10], in assay [11], in assay [13] and in assay [12] was “inactive” in each case.

Consider `O=C(O)CCC(=O)OC[C@@H](NC(=O)C(Cl)Cl)[C@H](O)c1ccc([N+](=O)[O-])cc1`, for which the compound was classed as inactive in [1] and in assay [5]. Moreover, the Potency entry in assay [2], in assay [3], in assay [4], in [6], in assay [7] and in assay [8] was “inactive” each time. Moreover, the Potency result in assay [10], in assay [11] and in [13] was “inactive” throughout.

As for `CC(C)(O)c1coc(S(=O)(=O)NC(=O)Nc2c3c(cc4c2CCC4)CCC3)c1`, the result in assay [1] and in assay [5] was inactive. For the same compound, the Potency entry in assay [2], in [3], in assay [4], in assay [6], in assay [7] and in [8] was “inactive” in each case. Further, the Potency result in [13] was “inactive”. For the same compound, the Potency is 35.6 µM (active) in assay [9], 25.2 µM (active) in [10], 17.8 µM (active) in assay [11] and 22.4 µM (active) in assay [12].

As to `COc1cc(NS(=O)(=O)c2ccc(N)cc2)nc(C)n1`, the result in assay [1] and in [5] was inactive. The Potency result in assay [2], in assay [3], in [4], in assay [6], in assay [7] and in assay [8] was “inactive” throughout. Besides, the Potency result in [9], in assay [10], in assay [11], in assay [13] and in assay [12] was “inactive” each time.

Values taken from PubChem BioAssay (Tox21).
